# Source: PubChem BioAssay
# aSyn rescue – inhibitors of alpha-synuclein toxicity in yeast; Potency, µM (doses to about 46.1 µM), for inactives: at the top dose growth rescue (activation), hits mostly activators; AID 652106; hit rate 0.14% among 370,000; Yeast expressing alpha-synuclein, growth rescue, BacTiter-Glo, 24 h; further: % of control where 0% means no effect; nearly all actives have a fitted effect of over 65% in size
#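 Rescue of yeast growth: cells expressing toxic alpha-synuclein, induced in galactose at OD600 0.02, incubated with compound 24 h at 30 C. ATP luminescence quantified growth; inhibitors of toxicity appear as activators.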
# TDP43 rescue – inhibitors of TDP-43 toxicity in yeast | AID 652104 | hit rate 1.8% among 410,000 | TDP-43 expressing yeast growth rescue, BacTiter-Glo, 24 h | Potency, µM (titrated, usually from 46.1 µM), without a hit: at the top dose growth rescue (activation), hits mostly activators; further: % of control where 0% means no effect; nearly all actives have a fitted effect of over 50% in size
#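 Luminescence from BacTiter-Glo reports growth of TDP-43-expressing yeast after 24 hr at 30 deg C with compound. Cells were raffinose-pregrown to mid-log, then seeded in galactose medium at OD600=0.02.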
# FUS suppressor – FUS proteinopathy suppression in yeast; S. cerevisiae FUS-expressing, growth rescue, OD600, 24 h; Potency, µM (highest dose often 76.6 µM), most hits filed as activators; hit rate 0.24% among 390,000; AID 1347120;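 further: plate controls were DMSO vehicle for no effect and reference control for full effect; nearly all actives have a fitted effect of over 55% in size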
#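 Read-out: OD at 600 nm after 24hr at 30C, reporting rescue of FUS-induced yeast toxicity. Cells at OD 0.005 in galactose (2%) minimal medium; compounds tested in a dilution series; CP55940 titration from 92uM final as control.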
# Abeta yeast res – compounds reversing amyloid beta toxicity in yeast. yeast expressing A-beta42, growth rescue, OD600, 48 h; response scale: 0% DMSO, 100% iron-clioquinol control. Potency, µM (doses to about 46.1 µM), actives largely listed as activators. hit rate 0.063% among 410,000; further: nearly all actives have a fitted effect of over 55% in size
#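 Yeast growth medium received pinned compounds, then yeast cells expressing toxic A-beta were added; plates incubated at 30 C for 48 hr. Growth read as absorbance at 600 nm, normalized to DMSO and equimolar FeCl3 plus clioquinol controls.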
# * hit, by the source's call; i = inactive; ? = inconclusive; / = no result given; [ ] = remark or other dose. Most compounds without a hit are left out; they make up all but 2.1% or so of the library. The call rests on the fitted dose curve; in most records, active means well fitted curve in the direction sought with a large enough effect; inconclusive means small, poorly fitted or top-dose-only effect, or another doubt; inactive means no such curve, though single readings can be large; an effect the other way counts as inactive or inconclusive. Potency means the concentration at half of the fitted maximal effect.
SMILES,aSyn rescue,TDP43 rescue,FUS suppressor,Abeta yeast res
C[C@]12CC[C@H]3C(=CCc4cc(O)ccc43)[C@@H]1CCC2=O,2%,10µM*,i,i
C[C@H]1CCCC=CC2C[C@H](O)C[C@@H]2[C@H](O)C=CC(=O)O1 (stereo not given in full),0%,/,/,/
Nc1cnn(-c2ccccc2)c(=O)c1Cl,-1%,8%,i,i
O=c1[nH]c2ccccc2n1C1CCN(C(c2cccc3ccccc23)c2nnnn2Cc2ccccc2)CC1 (stereo not given),1%,13%,?,i
COC(=O)C1=C(c2ccc(-c3ccccc3)c(F)c2)C[C@@H]2CC[C@H]1N2C(=O)NC1CC1,-9%,20µM*,i,i
CCCCn1nnnc1C(c1cccc2ccccc12)N1CCC2(CC1)C(=O)NCN2c1ccccc1 (stereo not given),12%,-9%,10µM*,i
S=C(NCCc1ccccc1)N1Cc2ccccc2-n2nncc2C1,0%,22µM*,i,i
N#Cc1ccc(C(=O)N2CCN(c3nc4ccc(F)cc4s3)CC2)cc1,/,?,i,i
CCc1cc2c(cc1-c1csc(C/C(N)=N/O)n1)C(C)(C)CCC2(C)C,11%,22µM*,i,i
Cc1cccc(-n2c(/C=C/c3ccccc3O)nc3ccccc3c2=O)c1,/,18%,i,i
O=C1c2ccccc2-n2nncc2C2c3cc(Br)ccc3CCN12 (stereo not given),-3%,35µM*,i,i
COc1ccc(-c2nc(CSCC(=O)N3CCN(c4ccc(F)cc4)CC3)c(C)o2)cc1,/,?,?,i
NN=C1C(Cl)=C(Cl)C(Cl)=C1Cl,4%,18µM*,i,i
C[C@H]1[C@H](OC(=O)CCC(=O)NCc2ccc(C(=O)O)cc2)O[C@@H]2O[C@@]3(C)CC[C@H]4[C@H](C)CC[C@@H]1C24OO3,-9%,22µM*,i,i
O=C1NC(=S)NC(=O)C1=Cc1ccc(OCc2ccccc2)cc1,-67%,18µM*,i,?
O=c1[nH]c2ccccc2n1C1CCN(C(c2cc3ccccc3o2)c2nnnn2Cc2ccccc2)CC1 (stereo not given),3%,19%,8.9µM*,i
COc1ccc(CN2Cc3cnnn3-c3ccccc3C2c2ccccc2)cc1 (stereo not given),13%,0%,i,i
CCCCCCCCN1C(=O)[C@H](CC(=O)NCCc2ccccc2OC)C[C@@]2(C(=O)OC)CCCCC=C12,?,?,?,i
C=C1C=C(C(F)F)n2ncc(C(=O)NCc3ccccc3F)c2N1,0%,/,/,/
COc1nnc(-c2ccc(N3CCCCC3)c(NC(=O)c3ccccc3)c2)c2ccccc12,/,?,i,i
Cc1cccc(OCCNc2ncccc2[N+](=O)[O-])c1,10%,?,i,i
COC1=C(C)C(=O)c2c(c(COC(N)=O)c3n2C[C@@H]2[C@@H]3N2C)C1=O (stereo not given in full),0%,/,/,/
O=C(CN1CCOCC1)c1cccc([N+](=O)[O-])c1,1%,/,/,/
CCOc1ccc(CN2C(=O)c3ccccc3Sc3ccc(C(=O)N4CCC5(CC4)OCCO5)cc32)cc1,/,13µM*,?,i
O=C(Nc1ccc2c(c1)OCCO2)c1cccn(Cc2cccc([N+](=O)[O-])c2)c1=O,/,-1%,i,i
SMILES,aSyn rescue,TDP43 rescue,FUS suppressor,Abeta yeast res
CC(=O)O[C@@]12CO[C@@H]1C[C@H](OC1OCC(O)C(O)C1O)[C@@]1(C)C(=O)[C@H](O)C3=C(C)[C@@H](OC(=O)[C@H](O)[C@@H](NC(=O)c4ccccc4)c4ccccc4)C[C@@](O)([C@@H](OC(=O)c4ccccc4)C12)C3(C)C (stereo not given in full),5%,7%,10µM*,i
COC(=O)C1=C(c2ccc(Cl)c(C(F)(F)F)c2)C[C@@H]2CC[C@H]1N2C(=O)NCCOc1ccc(OC)cc1,?,11µM*,?,i
O=C(CCl)c1ccc(O)c(O)c1,-15%,/,/,/
CCC(C)C1NC(=O)C2CCCN2C(=O)C(CC(C)C)OC(=O)CCNC(=O)C(C)N(C)C(=O)C(C(C)C)N(C)C1=O (stereo not given),-3%,-15%,/,i
N#CC1(c2ccccc2)CCN(C2CC(=O)N(c3ccc(F)cc3)C2=O)CC1 (stereo not given),-1%,-1%,i,i
O=C1NCCOC(=O)[C@@H](Cc2ccc(F)cc2)CC/C=C/C[C@@H]1CC(=O)N(CCO)Cc1ccccc1,1%,22%,?,i
COc1ccc(/C=C/c2nc(-c3ccccc3O)n(-c3ccccc3)n2)cc1OC,/,?,i,i
O=C1NCN(c2ccccc2)C12CCN(C(c1ccccc1OC(F)(F)F)c1nnnn1Cc1ccccc1)CC2 (stereo not given),1%,0%,10µM*,i
O=C(CCn1c(=O)oc2ccccc21)N1CCN(c2ccccc2Cl)CC1,7%,13µM*,i,i
CC(C)Oc1cc(-n2c(=S)[nH]c3ccccc3c2=O)c(Cl)cc1Cl,-5%,10µM*,i,i
O=C(Nc1ccccn1)NC12CC3CC(CC(C3)C1)C2,-7%,3.2µM*,i,i
COC(=O)C1=C(c2cccc(OCc3ccccc3)c2)C[C@@H]2CC[C@H]1N2C(=O)NCc1ccc2[nH]ccc2c1,-5%,-1%,8.9µM*,i
CC(C)Oc1cccc(NC(=O)c2cccn(Cc3ccc4c(c3)OC(F)(F)O4)c2=O)c1,11%,23%,i,i
O=C1c2ccccc2S(=O)(=O)c2cc(C(=O)N3CCN(c4c(Cl)cncc4Cl)CC3)ccc21,0%,13µM*,20µM*,i
CN(CC(=O)NC1CCCC1)S(=O)(=O)c1cccc(Cl)c1,6%,?,i,i
Cn1cnc([N+](=O)[O-])c1Sc1ccc([N+](=O)[O-])cc1,-18%,20µM*,i,i
CCC12CN3CC(CC)(CN(C1)C3c1cccnc1)C2=O (stereo not given),2%,6%,i,i
COc1ccc(N2C(=O)CC(N3CC=C(c4ccccc4)CC3)C2=O)cc1 (stereo not given),?,22µM*,i,i
COc1cccc(C(C)(O)c2nc(-c3cccc(F)c3)cs2)c1 (stereo not given),0%,?,i,?
Cc1c(Cl)ccc2sc(N3CCN(C(=O)CCS(=O)(=O)c4ccc(F)cc4)CC3)nc12,/,18µM*,?,i
C[C@H](CCC(=O)O)[C@H]1CC[C@H]2[C@@H]3[C@H](O)C[C@@H]4C[C@H](O)CC[C@]4(C)[C@H]3CC[C@]12C,6%,22µM*,?,i
COc1ccccc1C(=O)Nc1ccc2c(c1)CC1(C(=O)N(C)C(=O)N(C)C1=O)C1CCCN21 (stereo not given),-2%,-9%,40µM*,i
Cc1cccc(C)c1NC(=O)c1cccn(Cc2ccc3c(c2)OC(F)(F)O3)c1=O,1%,20µM*,?,i
O=C(Nc1ccc2c(c1)OCCO2)c1cccn(Cc2ccccc2)c1=O,/,20µM*,i,i
Nc1c(Br)cc([N+](=O)[O-])cc1[N+](=O)[O-],1%,13µM*,i,i
